# Where a name gives a salt, the structure may show the parent alone. Whole data set: some 2,800 compounds, median “cell viability relative to vehicle” near 0.98, cut for the lowest 2% near 0.45. The sample holds the lowest values, similar compounds and a random draw of the others, so the mix is not that of the screen.
# Test system: NCI-H2228 alectinib-DTP
# Assay: cell viability relative to vehicle (fraction of vehicle); NCI-H2228 is an ALK-positive lung cancer line and DTP means drug-tolerant persister; higher = less growth inhibition
# Conditions: 100 nM; treatment time 6 days
# Procedure, shortened: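 Each value is viability relative to vehicle-treated cells, measured as ATP with the CellTiter-Glo 3D Cell Viability Assay. Parental NCI-H2228 cells and drug-tolerant persisters (1000 nM targeted drug, 13 days) in 384-well plates received the 3114-agent TargetMol anti-cancer compound library at 100 nM, or DMSO, and were read 6 days later.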
row,SMILES,cell viability
1,C/C(=N\NC(=S)N1CCC1)c1ccccn1,0.362
2,Cc1ccc(/C(=C\CN2CCCC2)c2ccccn2)cc1 [Triprolidine hydrochloride],1.18
3,S=C(N/N=C1/CCCc2cccnc21)N1CCN(c2ccccn2)CC1,1.09
4,Cn1c(O)c(C2=c3ccccc3=NC2=O)c2ccccc21 [Methylisoindigotin],0.85
5,CC(C)=CCc1cc2c(cc1O)oc(=O)c1c3ccc(O)cc3oc21 [Psoralidin],1.15
6,COc1ccc(C[C@H](NC(=O)[C@H](C)NC(=O)CN2CCOCC2)C(=O)N[C@@H](Cc2ccccc2)C(=O)C2(C)CO2)cc1 (stereo in doubt),1.03
7,CC(C)c1nc(CN(C)C(=O)N[C@@H](CCN2CCOCC2)C(=O)N[C@H](CC[C@H](Cc2ccccc2)NC(=O)OCc2cncs2)Cc2ccccc2)cs1 [Cobicistat],1.02
8,CC(C)C[C@H](NC(=O)[C@H](CCc1ccccc1)NC(=O)CN1CCOCC1)C(=O)N[C@@H](Cc1ccccc1)C(=O)N[C@@H](CC(C)C)C(=O)[C@@]1(C)CO1 [Carfilzomib],0.116
9,N[C@@H](CSCCB(O)O)C(=O)O,0.835
10,O=C(O)Cn1c2c(c3cc(F)ccc31)CN(C(=O)c1cccc3ccccc13)CC2 [Setipiprant],1.18
11,CC(C)(C)c1ccc(C(=O)NC(=S)Nc2ccc(N)cc2)cc1 [Tenovin3],0.734
12,CCCCCCCCCCCCCC(=S)NCCCC[C@H](NC(=O)OCc1ccccc1)C(=O)Nc1ccccc1 [Thiomyristoyl],1.11
13,C/C=C1\NC(=O)[C@H]2CSSCC/C=C/[C@H](CC(=O)N[C@H](C(C)C)C(=O)N2)OC(=O)[C@H](C(C)C)NC1=O [Romidepsin],0.116
14,O=c1nc(N2CCN(CC3CCCCC3)CC2)sc2c([N+](=O)[O-])cc(C(F)(F)F)cc12,0.985
15,CCC(Sc1nnc2c(n1)[nH]c1ccccc12)C(=O)N1c2ccccc2Sc2ccccc21 (stereo unspecified) [Inauhzin],1.06
16,CCc1c2c(nc3ccc(OC(=O)N4CCC(N5CCCCC5)CC4)cc13)-c1cc3c(c(=O)n1C2)COC(=O)[C@]3(O)CC [Irinotecan],1.07
17,CCc1c2c(nc3ccc(O)cc13)-c1cc3c(c(=O)n1C2)COC(=O)[C@]3(O)CC,0.263
18,CC[C@@]1(O)C(=O)OCc2c1cc1n(c2=O)Cc2cc3c(CN(C)C)c(O)ccc3nc2-1 [Topotecan hydrochloride],0.245
19,CC[C@@]1(O)C(=O)OCc2c1cc1n(c2=O)Cc2cc3cc(O)ccc3nc2-1 [Hydroxy Camptothecine],0.255
20,CCc1c2c(nc3ccc(OC(=O)N4CCC(N5CCCCC5)CC4)cc13)-c1cc3c(c(=O)n1C2)COC(=O)[C@]3(O)CC [Irinotecan hydrochloride trihydrate],1.05
21,CC[C@@]1(O)C(=O)OCc2c1cc1n(c2=O)Cc2cc3cc(O)ccc3nc2-1 [10-Hydroxycamptothecin],0.304
22,COc1ccc(S(=O)(=O)NCc2ccc(C(=O)NCCc3ccc(Cl)cn3)cc2)cc1,1.14
23,CN1CCN(c2ccc(C(=O)Nc3cc(-c4cccc(NS(=O)(=O)c5ccccc5)c4)[nH]n3)cc2)CC1,0.98

row,SMILES,cell viability
1,CC(C)Cc1ccc(-c2nc(-c3ccc(CN4CC(C(=O)O)C4)c(F)c3)no2)cc1 [S1p-receptor-agonist-1],1.03
2,OC(CCN1CCCCC1)(c1ccccc1)C1CCCCC1 (racemic) [DL-trihexyphenidyl hydrochloride],0.964
3,CCCC[S+]([O-])c1sc2nc(-c3cccs3)cc(-c3ccccc3)c2c1N (stereo unspecified),1
4,Nc1c(S(=O)(=O)c2ccccc2)c2nc3ccccc3nc2n1-c1ccc(F)cc1,1.11
5,Cc1cccc(C)c1N(CC(=O)Nc1ccc(-c2ncon2)cc1)C(=O)C1CCS(=O)(=O)CC1 [Amenamevir],0.926
6,CC(C)=CC(=O)CCC(=O)N1CCN(Cc2cc3nc(-c4cccc5[nH]ncc45)nc(N4CCOCC4)c3s2)CC1,0.892
7,O=C1Nc2ccccc2/C1=C/c1ccc(F)cc1,1.04
8,N#Cc1c(-c2ccccc2)cc(-c2cc(Br)ccc2O)[nH]c1=O,0.907
9,CC/C(=C(/c1ccc(/C=C/C(=O)O)cc1)c1ccc2[nH]ncc2c1)c1ccc(F)cc1Cl,1.07
10,CCOC(=O)c1c(C)[nH]c(C=C2C(=O)Nc3ccccc32)c1C [VEGFR2 Kinase Inhibitor I],1.19
11,COc1c(O[C@@H]2O[C@H](CO)[C@@H](O)[C@H](O)[C@H]2O)cc2occ(-c3ccc(O)cc3)c(=O)c2c1O [Tectoridin],1.03
12,Cc1[nH]c2ccccc2c1CCNCc1ccc(/C=C/C(=O)NO)cc1 [Panobinostat],0.22
13,CN(C)Cc1ccc(S(=O)(=O)n2ccc(/C=C/C(=O)NO)c2)cc1 [Resminostat hydrochloride],1.15
14,Cc1[nH]c2ccccc2c1CCNC(=O)c1cccs1,0.919
15,Cc1ccc(S(=O)(=O)Nc2cc(C(F)(F)F)ccc2C(=O)Nc2nc(-c3ccccc3)cs2)cc1,0.852
16,CCC(=O)O[C@]1(C(=O)CO)CC[C@H]2[C@@H]3CCC4=CC(=O)CC[C@]4(C)[C@H]3CC[C@@]21C [17 alpha-propionate],0.936
17,NC[C@H]1OB(O)c2c(OCCCO)cccc21 [Epetraborole hydrochloride],1.11
18,Cc1cc(O)c(-c2ccc(C(C)CN)cc2)c2c1[nH]c(=O)c1sccc12 (stereo unspecified),0.15
19,O=C1C[C@@H](c2ccccc2)Oc2cc(O)cc(O)c21 [Pinocembrin],0.964
20,C[C@H](CCOc1cccc(CC(=O)O)c1)N(Cc1cccc(C(F)(F)F)c1Cl)CC(c1ccccc1)c1ccccc1,0.781
21,C=C1CC[C@H]2C(=C)CC[C@H]3C(=C)C(=O)O[C@@H]3[C@@H]12 [Dehydrocostus Lactone],0.984
22,CC(C)=CCC[C@](C)(O)[C@H]1CC[C@]2(C)[C@@H]1[C@H](O)C[C@@H]1[C@@]3(C)CC[C@H](O)C(C)(C)[C@@H]3CC[C@]12C [(20S)-Protopanaxadiol],0.908
23,Cc1c(-c2ccc(N3CCc4cccc(C(=O)Nc5nc6ccccc6s5)c4C3)nc2C(=O)O)cnn1CC12CC3CC(CC(C3)C1)C2,0.806
